Results published in paper PMC5540273 (PLoS ONE, 2017).

Assays:
Settings in all cases: concentration: 1 μM, replicates: in singlicate; n = 1
CAMK2G = tested on: CAMK2G
CAMK4 = tested on: CAMK4
CAMKK1 = tested on: CAMKK1
CAMKK2 = tested on: CAMKK2
CASK = tested on: CASK
CDC2L1 = tested on: T1, CDC2L1
T1 construct: gene CDK11B

CDC2L2 = tested on: CDC2L2
CDC2L5 = tested on: T2, CDC2L5
T2 construct: gene CDK13

CDK11 = tested on: T3, CDK11
T3 construct: gene CDK19

CDK2 = tested on: CDK2
CDK3 = tested on: CDK3
CDK4-cyclinD1 = tested on: CDK4-cyclinD1
CDK4-cyclinD3 = tested on: CDK4-cyclinD3
CDK4 = tested on: CDK4
CDK5 = tested on: CDK5
CDK7 = tested on: CDK7
CDK8 = tested on: CDK8
CDK9 = tested on: CDK9
CDKL1 = tested on: CDKL1
CDKL2 = tested on: CDKL2
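Note: KINOMEscan kinase panel screen.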

Row | Compound | %Inh (CAMK2G) [%] | %Inh (CAMK4) [%] | %Inh (CAMKK1) [%] | %Inh (CAMKK2) [%] | %Inh (CASK) [%] | %Inh (CDC2L1) [%] | %Inh (CDC2L2) [%] | %Inh (CDC2L5) [%] | %Inh (CDK11) [%] | %Inh (CDK2) [%] | %Inh (CDK3) [%] | %Inh (CDK4-cyclinD1) [%] | %Inh (CDK4-cyclinD3) [%] | %Inh (CDK4) [%] | %Inh (CDK5) [%] | %Inh (CDK7) [%] | %Inh (CDK8) [%] | %Inh (CDK9) [%] | %Inh (CDKL1) [%] | %Inh (CDKL2) [%]
1 | COc1ccc(-c2coc3ccc(-c4nnc(SCc5cccc(C#N)c5)o4)cc23)cc1 | 0 | 0 | 0 | 0 | 8 | 0 | 10 | 0 | 0 | 6 | 0 | 0 | 0 | 0 | 18 | 9 | 0 | 0 | 5 | 0
2 | FC(F)(F)c1ccc(-c2ncn(CCCN3CCOCC3)c2-c2ccncc2)cc1 [SB-217780] | 21 | 14 | 11 | 18 | 0 | 0 | 14 | 15 | 0 | 0 | 0 | 0 | 1 | 9 | 0 | 9 | 12 | 0 | 13 | 0
3 | Cc1nn2c(=O)cc(N3CCOCC3)nc2n1Cc1cccc(Cl)c1Cl [GSK2342769] | 10 | 25 | 2 | 9 | 0 | 0 | 6 | 0 | 16 | 0 | 16 | 0 | 0 | 0 | 0 | 0 | 0 | 0 | 0 | 19
4 | Cc1ccccc1COc1cc(-n2cnc3cc(Cl)ccc32)sc1C(N)=O [GW813349] | 0 | 0 | 0 | 0 | 17 | 0 | 0 | 0 | 23 | 0 | 0 | 25 | 3 | 0 | 0 | 0 | 14 | 0 | 34 | 13
5 | Cc1c(Cn2c(C)nn3c(=O)cc(N4CCO[C@H](C)C4)nc23)cccc1C(F)(F)F [GSK2373690] | 18 | 0 | 0 | 10 | 14 | 0 | 8 | 0 | 14 | 0 | 18 | 0 | 0 | 0 | 0 | 0 | 13 | 0 | 3 | 24
6 | CCS(=O)c1ccc(-c2coc3ccc(-c4nnc(C)o4)cc23)cc1 (stereo not drawn) | 0 | 0 | 0 | 0 | 0 | 0 | 0 | 14 | 0 | 0 | 0 | 25 | 0 | 32 | 12 | 20 | 5 | 0 | 0 | 0
7 | COc1cccc(C2=C(Nc3cccc(C(=O)O)c3)C(=O)NC2=O)c1 [SB-390770] | 14 | 0 | 1 | 14 | 13 | 0 | 0 | 0 | 0 | 15 | 9 | 9 | 0 | 0 | 0 | 0 | 4 | 0 | 0 | 24
8 | COc1cc(Nc2nccc(N3CCC(NC(=O)C(C)c4ccc(Cl)cc4)C3)n2)cc(OC)c1OC (stereo not drawn) [GSK1379757] | 21 | 0 | 0 | 1 | 0 | 0 | 13 | 0 | 3 | 0 | 0 | 0 | 0 | 36 | 0 | 0 | 22 | 0 | 9 | 2
9 | CCC(=O)c1c(-c2ccccc2)c2cc(Cl)ccc2c(=O)n1Cc1ccc(C(=O)O)cc1 | 0 | 0 | 0 | 0 | 0 | 0 | 0 | 0 | 0 | 0 | 0 | 0 | 0 | 0 | 0 | 0 | 4 | 0 | 0 | 7
10 | COc1cc2ncn(-c3cc(OCc4ccc(S(C)(=O)=O)cc4)c(C(N)=O)s3)c2cc1OC [GW869979] | 0 | 0 | 0 | 0 | 37 | 0 | 14 | 31 | 0 | 0 | 0 | 14 | 16 | 9 | 0 | 0 | 0 | 0 | 0 | 0
11 | COc1ccc(-c2cc3c(C)nc(N)nc3n([C@H]3CC[C@H](O)CC3)c2=O)cn1 | 0 | 0 | 0 | 0 | 0 | 0 | 0 | 0 | 0 | 0 | 8 | 0 | 0 | 0 | 0 | 7 | 0 | 0 | 0 | 0
12 | COc1cc(Nc2nccc(N3CCC(NC(=O)C4COc5ccccc5O4)C3)n2)cc(OC)c1OC (stereo not drawn) [GSK1379761] | 26 | 0 | 20 | 14 | 0 | 0 | 4 | 0 | 7 | 0 | 0 | 52 | 0 | 70 | 0 | 57 | 57 | 0 | 11 | 11
13 | CC(C)(C)c1ccc(C(=O)Nc2cn3cc(-c4ccccc4)ccc3n2)cc1 | 0 | 14 | 0 | 0 | 1 | 0 | 11 | 0 | 0 | 0 | 12 | 14 | 0 | 0 | 0 | 5 | 5 | 6 | 29 | 5
14 | CCCC(=O)Nc1n[nH]c2ncc(-c3cccc4ccccc34)cc12 [SB-642057] | 28 | 22 | 20 | 30 | 34 | 0 | 1 | 0 | 0 | 56 | 51 | 0 | 37 | 0 | 0 | 0 | 7 | 0 | 10 | 0
15 | COc1ccc(-n2cnc3c(N)ncnc32)cc1 [SKF-97236] | 6 | 12 | 0 | 0 | 0 | 0 | 0 | 4 | 0 | 19 | 25 | 0 | 0 | 11 | 8 | 11 | 0 | 0 | 29 | 1
